Results: PubChem BioAssay (NCI)
The panel holds about 83,000 compounds, 20% with a hit somewhere; the sample as a whole holds those more often.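 In brief: 96-well plates, 48 h treatment, single concentration, percent growth endpoint.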 Activity calls are given as the source filed them.

test system: OVCAR-8 ovarian; assay: NCI-60 one-dose screen, 48 h (100 = growth as untreated, 0 = no growth, -100 = all killed); settings: 10 µM unless noted
Method: Growth inhibition of the OVCAR-8 human tumor cell line is measured as a screen for anti-cancer activity. Cells are grown in 96 well plates and exposed to the test compound for 48 hours. Compounds are tested at a single concentration, which is 10^-5 M for most compounds. The reported endpoint is percent growth (GI% or GIPRCNT), where numbers from 0 - 100% represent growth inhibition, and numbers from -100% - 0 represent cell death. For example, a value of 40 represents 60% growth inhibition. A value of 0 means no net growth occurred over the course of the experiment. A value of -40 indicates 40% of cells at the beginning of the experiment died by the end of the experiment. A value of -100 means all cells are dead at the end of the experiment.
NCI-60 Human Tumor Cell Lines Screen was performed using the standard one-dose NCI protocol, which is described in more detail at https://dtp.cancer.gov/discovery_development/nci-60/default.htm.
Compounds with GIPRCNT values below 10 were considered active. Activity score was based on GIPRCNT using the following formula: […]
Score is 0 for GIPRCNT values of 100 or above, 50 for GIPRCNT values of 0, and 100 for GIPRCNT values of -100.

Structure (SMILES) | growth
COC(=O)/C=C1/SC(=Nc2ccc(F)cc2)N(CCc2c[nH]c3ccc(O)cc23)C1=O | 26.1% (inactive)
N#Cc1nn(-c2cc(=O)[nH]c3ccc(Br)cc23)c(N)c1C#N | 96% (inactive)
O=C(Nc1ncc(Cc2ccccc2)s1)c1sc2ccccc2c1Cl | 27.8% (inactive)
COC(=O)c1ccc2c(c1)c1c(C)c3cnccc3c(C)c1n2C | 0.0639% (active)
CC12OC(CC(O)C1O)n1c3ccccc3c3c4c(c5c6ccccc6n2c5c31)C(=O)N(CCN1CCCC1)C4=O (stereo not given) | 26.3% (inactive)
Cc1cccc(-c2nc(C(C)C)sc2-c2ccnc(NCCCNS(=O)(=O)c3ccc(Cl)cc3)c2)c1 | 81.4% (inactive)
COC(=O)Cn1c2c(c3c(OC)cccc31)C(=O)c1ccccc1-2 | 107% (inactive)
Cn1c2ccccc2c2c3c(c4c5cc(Br)ccc5n(C)c4c21)C(=O)N(O)C3=O | 24.8% (inactive)
O=c1cc(-c2ccccc2)nc(SCc2nc3cc(Cl)c(Cl)cc3[nH]2)[nH]1 | 104% (inactive)
CCN1C(=O)N(CC)C2C1NN=c1s/c(=C\c3ccc(OC)cc3)c(=O)n12 (stereo not given) | -2.81% (active)
COc1ccccc1/C=C/C(=O)Nc1ccc(F)cc1 | 100% (inactive)
COc1cc2c3c(c4c5ccccc5[nH]c4c2c(OC)c1OC)C(=O)N(CCN1CCCCC1)C3=O | -35.5% (active)
Clc1ccc(-c2nc(C(Cl)Cl)nc3cc(-c4ccccc4)nn23)cc1 | 29.8% (inactive)
Cc1ccc(C2CC(c3cccc(Nc4ccncc4)c3)=Nc3c(N)nc(N)nc3N2)cc1 (stereo not given) | 38% (inactive)
N=C(N)c1ccc(OCCSCCOc2ccc(C(=N)N)cc2)cc1 | 64% (inactive)
C[C@H](c1nc2ccc(C#N)cc2[nH]1)[C@H]1CC[C@H]2[C@@H]3CCC4=CC(=O)CC[C@]4(C)[C@H]3CC[C@]12C | 79.6% (inactive)
CCn1cc(Cc2cc(C(=O)Nc3cc4cc(OC)c(OC)cc4c(C)n3)ccc2Cl)cn1 | 34.6% (inactive)
CN1CCN(c2ccc(NC3=CC(=O)c4ncncc4C3=O)cc2)CC1 | -53.2% (active)
C/C=C1/CN(CCCCC)CC[C@H]1C(=O)c1cc2ccccc2[nH]1 | 91.7% (inactive)
CCN(CC)C(=O)C1=C(C)NC(=O)NC1c1ccc2c(c1)OCO2 (stereo not given) | 106% (inactive)

Structure (SMILES) | growth
C=C(C)[C@@H]1CC[C@]2(C(=O)Nc3ccccn3)CC[C@]3(C)[C@H](CC[C@@H]4[C@@]5(C)CCCNC(C)(C)[C@@H]5CC[C@]43C)[C@@H]12 | 12.4% (inactive)
N#Cc1c(-c2ccccc2)nc2c(c(-c3ccccc3)nn2-c2ccccc2)c1-c1ccc(N2CCCCC2)cc1 | 98.4% (inactive)
CS(=O)(=O)Nc1cc(-c2ccc3ncnc(Nc4ccc5c(cnn5Cc5ccccc5F)c4)c3c2)cnc1Cl | 69.7% (inactive)
Nc1nc(C(=O)N/N=C/c2ccc(F)cc2)nn1-c1ccc(S(N)(=O)=O)cc1 | 97.5% (inactive)
COc1ccc(Cl)cc1Nc1nc(C(F)(F)F)ccc1C(=O)N/N=C/c1ccc([N+](=O)[O-])cc1 | 9.77% (active)
CCOC(=O)c1cnn(CC(C)O)c1NC(=O)NCc1ccccc1C(F)(F)F (stereo not given) | 97.6% (inactive)
COC12C=C/C(=C(/C(=O)OCc3cncnc3)C(=O)CCCCCCCCC3(OC)C=C/C(=C(/C(=O)OCc4cncnc4)C(=O)CCCCCCCC1)O3)O2 | 9.06% (active)
COc1ccc(OC)c(Nc2nnc(-c3cc(OC)c(OC)c(OC)c3)o2)c1 | 104% (inactive)
CC(=O)O[C@H]1CC[C@]2(C)[C@H]3CC=C4[C@@H]5CC(C)(C)CC[C@]5(C(=O)N5CCN(CCC#N)CC5)CC[C@@]4(C)[C@]3(C)CC[C@H]2C1(C)C | 29.6% (inactive)
COc1cc(-c2ccc(-c3ccc(C(=N)N)cc3)s2)cc(OC)c1OC | 70.7% (inactive)
C=C1C(=O)O[C@H]2[C@H]1CC/C(CNC(=O)Cc1c[nH]c3ccccc13)=C\CC[C@@]1(C)O[C@@H]21 | 9.54% (active)
COc1ccc2[nH]cc(-c3nonc3-c3c[nH]c4ccc(Br)cc34)c2c1 | 48.7% (inactive)
O=C(CCCCCCCC(=O)N1CCCCC1)N1CCCCC1 | 98.8% (inactive)
Cc1ccc(OCCOCCOCCOCCOCCOc2ccc(C)n(O)c2=S)c(=S)n1O | 14.1% (inactive)
N#C/C(=C\c1ccc(-c2cccc(Cl)c2)o1)C(=O)Nc1ncc(Cc2ccc(Cl)cc2)s1 | 40.4% (inactive)
O=C1/C(=C/c2c[nH]c(=O)[nH]c2=O)SC(=S)N1Cc1ccccc1 | 100% (inactive)
COc1ccc(/C=N/NC(=O)Cn2c(-c3ccc(S(C)(=O)=O)cc3)nc3ccccc32)cc1 | 111% (inactive)
Cc1c2ccccc2nc2cc3c(cc12)[C@H]1CC[C@]2(C)C(=O)CC[C@H]2[C@@H]1CC3 | 92.5% (inactive)
O=C(c1c[nH]c2ccccc12)c1n[nH]c(=S)n1-c1ccc([N+](=O)[O-])cc1 | 97.1% (inactive)
CN1C(=O)/C(=C/c2ccc(C(=O)Nc3ncc(Cc4cccc(C(F)(F)F)c4)s3)cc2)SC1=S | 59.8% (inactive)
